# Only a selection was taken, and hits are over-represented in it overall.
# DT40 TDP1 CPT = growth inhibition of DT40 Tdp1-/-;hTDP1 cells with camptothecin (screen for TDP1 inhibitors); chicken DT40 Tdp1-/-;hTDP1 cells + 20 nM CPT, ATP luminescence, 48 h; Potency, µM (series often up to 46.2 µM), usual class: inhibitors; 420,000 tested, 12% active; further: nearly all actives have a fitted effect of over 55% in size
#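 Cell growth measured by CellTiter-Glo luminescence after a minimum 48 h, 37 C compound exposure with 20 nM CPT in Tdp1-knockout DT40 cells stably expressing hTDP1, seeded 400/well; qHTS titration format.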
# HT1080 IDH1KD tx = kills HT-1080 cells with IDH1 knockdown | Potency, µM (top dose mostly 46.1 µM), most hits filed as cytotoxic | HT-1080 IDH1 knockdown viability, ATP luminescence, 48 h | 360,000 tested, 2% active
#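 Viability of IDH1-knockdown HT-1080 fibrosarcoma cells was assessed by CellTiter-Glo after 48 h at 37 °C with titrated compound; concentration-effect curves were classified by fit quality and response size.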
# HT1080-NT tox = kills 2HG-producing HT-1080-NT fibrosarcoma cells | HT-1080-NT fibrosarcoma viability, CellTiter-Glo ATP luminescence, 48 h | Potency, µM (doses to about 46.1 µM), actives largely listed as cytotoxic | 360,000 tested, 1.6% active | AID 686970;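 further: NT is the 2HG producing partner of a matched IDH1 knockdown line; nearly all actives have a fitted effect of over 55% in size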
#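 HT-1080-NT; 750 cells/well; 5% FBS RPMI; 48 h compound, 37 degrees C; CellTiter-Glo luminescence; curve fitting and curve-class assignment.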
# 12-LOX inh = inhibitors of human 12S-lipoxygenase ALOX12; AID 1671190; P18054; purified 12hLO, xylenol orange hydroperoxide absorbance; Potency, µM (doses to about 108 µM), hits mostly inhibitors; 580,000 tested, 1.1% active
# Target sequence (P18054 whole entry, looked up): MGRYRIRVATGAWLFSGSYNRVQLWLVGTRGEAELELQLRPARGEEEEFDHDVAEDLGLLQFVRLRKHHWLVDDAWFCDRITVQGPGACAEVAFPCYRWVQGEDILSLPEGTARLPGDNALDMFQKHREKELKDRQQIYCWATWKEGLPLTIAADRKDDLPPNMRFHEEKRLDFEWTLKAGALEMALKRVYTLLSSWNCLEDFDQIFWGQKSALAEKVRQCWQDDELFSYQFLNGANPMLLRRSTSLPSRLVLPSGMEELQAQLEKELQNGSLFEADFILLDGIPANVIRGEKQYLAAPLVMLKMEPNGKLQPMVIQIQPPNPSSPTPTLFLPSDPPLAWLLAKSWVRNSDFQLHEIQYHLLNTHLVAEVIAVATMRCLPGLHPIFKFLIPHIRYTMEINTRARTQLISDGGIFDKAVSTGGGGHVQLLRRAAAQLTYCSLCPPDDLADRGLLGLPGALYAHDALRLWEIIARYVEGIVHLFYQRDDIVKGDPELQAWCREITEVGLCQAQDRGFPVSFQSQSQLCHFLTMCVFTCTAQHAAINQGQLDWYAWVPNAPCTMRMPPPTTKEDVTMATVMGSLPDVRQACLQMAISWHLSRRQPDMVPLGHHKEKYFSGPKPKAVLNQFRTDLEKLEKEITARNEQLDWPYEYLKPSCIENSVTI
#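 Purified human 12hLO at 150 nM in 25 mM Hepes, 0.01% Triton X-100, pH 7.0, preincubated 15 min at room temperature with compound. Reaction started with 40 uM arachidonic acid, 30 min at room temperature. Hydroperoxide measured by Fe-xylenol orange, 573/405 nm absorbance ratio.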
# TDP1 cell noCPT = qHTS for Inhibitors of human tyrosyl-DNA phosphodiesterase 1 (TDP1): qHTS in cells in absence of CPT; DT40 Tdp1-/- hTDP1 cells, no CPT, ATP luminescence, 48 h; Potency, µM (doses to about 46.2 µM), usual class: inhibitors; 420,000 tested, 15% active; AID 686978, 2013; further: nearly all actives have a fitted effect of over 55% in size
#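 Compound effects on proliferation are scored in DT40 Tdp1-/-;hTDP1 cells in the absence of CPT. ATP levels (CellTiter-Glo luminescence) are recorded after a ≥48 hr, 37 °C incubation.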
# IL-1B inflam inh = inhibitors of inflammasome signaling (IL-1 beta secretion); AID 743279; THP-1 LPS/ATP IL-1B secretion, AlphaLISA, 16 h; hits give low values; 360,000 tested, 4.7% active; activity change, % at 57.5 µM; in the data active means activity change below about -50%; inconclusive means mostly about -30% to -49%
#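 THP-1 cells pretreated 1 hr with compounds (up to 57.5 uM final), then stimulated with LPS (250 ng/mL final) plus ATP (1.25 mM final); secreted IL-1B measured by AlphaLISA after 16 hr, decreased signal indicating inhibition.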
# A number is an active result; – = inactive; ? = inconclusive; · = no result shown; [ ] = dose if it differs, or a comment. Unless noted, the call rests on the fitted dose curve; in most records, active means well fitted curve in the direction sought with a large enough effect; inconclusive means small, poorly fitted or top-dose-only effect, or another doubt; inactive means no such curve, though single readings can be large; an effect the other way counts as inactive or inconclusive.
SMILES,DT40 TDP1 CPT,HT1080 IDH1KD tx,HT1080-NT tox,12-LOX inh,TDP1 cell noCPT,IL-1B inflam inh
COc1ccc(C)cc1NS(=O)(=O)c1ccc(-c2cnc(C)o2)cc1,·,·,·,–,·,·
COC(=O)c1cc(=O)n(Cc2ccc(OC)c(OC)c2)c(=Nc2ccc(F)cc2)s1,16µM,–,?,–,15µM,–
CCN(c1ccccc1)S(=O)(=O)c1cc(C(=O)OCC(=O)c2c(N)n(C)c(=O)n(C)c2=O)ccc1C,9.2µM,–,–,–,23.1µM,–
COc1cc(C)nc(OCCNC(=O)COc2ccc(Cl)cc2C)n1,16µM,–,–,–,21µM,–
Nc1c(C(=O)NC2CC2)c2nc3ccccc3nc2n1-c1ccc2c(c1)OCO2,?,–,–,–,?,-51
CCOC(CNC(=O)c1ccc2nc(N3CCC(C)CC3)sc2c1)OCC,?,–,–,–,?,–
Cc1ccc(C(=O)N2C(C(=O)NCC(C)C)COC23CCN(C(=O)c2cccc(Cl)c2)CC3)cc1 (stereo unspecified),·,·,·,–,·,·
CC(C)C(CNC(=O)c1cc(=O)c2ccccc2o1)N1CCOCC1 (stereo unspecified),·,·,·,–,·,·
COc1cc(/C=C(\C#N)c2nc3ccccc3[nH]2)cc(Br)c1OC,·,·,·,–,·,·
COc1ccc(N2CCN(C(c3ccccc3OC)c3nnnn3C3CCCC3)CC2)cc1 (stereo unspecified),23.1µM,–,–,?,20.6µM,?
Cc1ncsc1CCOC(=O)c1ccc(Cl)cc1,–,–,–,–,–,–
Cc1cc(CN2CCCC(N3CCc4ccccc4C3)C2)cc(C)c1O (stereo unspecified),13µM,–,–,–,?,–
COCCCNCc1cc(C)n(-c2cc(S(=O)(=O)N3CCOCC3)ccc2N2CCCC2)c1C,?,–,–,–,?,–
CCCCC(=O)NC1(C(F)(F)F)C(=O)N(C2CCCC2)C(C)=C1C(=O)OC (stereo unspecified),·,·,·,–,·,·
Cc1ccccc1Oc1ccc2c(c1)[C@@H]1C[C@H](N(C)C(=O)NC3CCCCC3)[C@H]([C@H](C)O)C(=O)N1CC2,?,–,–,–,?,–
COc1ccc(C2C(C#N)=C(N)Oc3cc(O)ccc32)cc1 (stereo unspecified),–,–,–,?,–,?
COc1ccccc1NC(=O)CSc1nnc(COc2ccc(Cl)cc2)n1Cc1ccco1,21µM,–,?,–,15µM,?
CCCC(=O)Nc1nn2c(CC(C)C)nnc2s1,·,·,·,25µM,·,·
Cc1ccc2nc3n(c(=O)c2c1)-c1ccc(Cl)cc1C(=O)NC3Cc1ccccc1 (stereo unspecified),·,·,·,–,·,·
CCc1ccc(OCC2Cn3c(nc4c3c(=O)[nH]c(=O)n4C)O2)cc1 (stereo unspecified),?,–,–,–,25.9µM,–
O=C(c1ccc(F)cc1)N1c2ccccc2-n2c(nc3ccccc32)C1CCc1ccccc1 (stereo unspecified),·,·,·,–,·,·
COc1ccc2nc(NS(=O)(=O)c3ccc(Cl)cc3)c(Nc3ccc(C)cc3)nc2c1,·,·,·,–,·,·
CCC(=O)c1cc(F)c(N2CCN(S(=O)(=O)c3ccc(C)cc3)CC2)cc1C,?,–,–,–,20.6µM,–
CC1(C)CCCC(C)(C#CCN2CCN(C(c3ccccc3)c3ccccc3)CC2)O1 (stereo unspecified),·,·,·,10µM,·,·
COc1cccc(CNC(=O)[C@@H]2C[C@@H](O)CN2C2CCN(C(=O)Cc3c[nH]c4ccccc34)CC2)c1,·,·,·,–,·,·
SMILES,DT40 TDP1 CPT,HT1080 IDH1KD tx,HT1080-NT tox,12-LOX inh,TDP1 cell noCPT,IL-1B inflam inh
COc1cc(C(=O)Nc2ccc(Cl)c(-c3nc4ncccc4o3)c2)cc(OC)c1OC,21µM,·,·,–,16µM,·
COc1ccc(/C=C/C(=O)N/C(=C\c2ccco2)C(=O)NCCc2nc3ccccc3[nH]2)cc1,21µM,–,–,?,18µM,–
Cc1cc2ccccc2c[n+]1C1CCCCC1,1.4µM,·,·,·,0.71µM,·
O=C(CCC1CCCN(C(=O)CC2=CCCCC2)C1)N1CCN(c2ccccn2)CC1 (stereo unspecified),?,–,–,–,16µM,–
Cc1cc(C)cc(NC(=O)C2CCN(c3nnc(-n4c(C)ccc4C)s3)CC2)c1,–,·,·,–,?,·
Cc1cc(C)cc(NC(=O)CN2CCCN(S(=O)(=O)c3ccc(Br)s3)CC2)c1,?,?,–,–,?,?
N#Cc1c(N)[nH]c(=S)c(C#N)c1-c1ccccc1,21µM,?,?,?,?,–
O=C(Cc1c(Cl)cccc1Cl)NC(c1cccs1)C1CC1 (stereo unspecified),·,·,·,–,·,·
COc1cc(CN(C(=O)Nc2ccccc2)c2ccccn2)cc(OC)c1OC,–,·,·,–,?,·
Fc1ccc(Nc2cncc(-c3ccsc3)c2)cc1Cl,16µM,–,–,40µM,18µM,–
Cc1c(CC(=O)NCCc2ccccc2F)c(=O)oc2cc(O)ccc12,·,·,·,–,·,·
CC(=O)c1cc(-c2ccc(F)cc2)n(CCC(=O)NCc2ccccc2C)c1C,16µM,·,·,–,?,·
O=c1[nH]nc(SCCS(=O)(=O)c2ccc(F)cc2)n1-c1ccc2c(c1)OCCO2,?,?,–,–,16µM,-92
CC(=O)N1c2ccc(S(=O)(=O)N3CCC(C(=O)Nc4cccc(Cl)c4)CC3)cc2CC1C (stereo unspecified),2.06µM,?,–,–,2.06µM,–
c1ccc2c(N3CCOCC3)nc(-c3ccncc3)nc2c1,?,–[9.24 µM],–,–,15µM,?
O=C(/C=C/c1ccc(Cl)cc1Cl)N(Cc1ccc(Cl)cc1)C1CCS(=O)(=O)C1 (stereo unspecified),?,–,–,–,16.4µM,–
COc1ccccc1NC(=O)C(Sc1ccccc1)c1ccccc1 (stereo unspecified),21µM,–,–,–,?,–
COc1ccccc1N1CCN(c2ncccc2CNC(=O)C2CCCO2)CC1 (stereo unspecified),·,·,·,–,·,·
O=C(CN1CCN(c2ccc(O)cc2)CC1)Nc1cc([N+](=O)[O-])ccc1Cl,21µM,–,–,–,21µM,–
COc1ccc(C2Cn3cnc(C(=O)N4CCC(C(=O)Nc5ccccc5F)CC4)c3CO2)cc1 (stereo unspecified),·,·,·,–,·,·
C[N+](C)(C)c1ccc(/C=C/c2ccnc3ccccc23)cc1,0.79µM,·,·,·,0.63µM,·
CCn1nc(C(=O)N2CCN(S(=O)(=O)c3ccc(C(C)(C)C)cc3)CC2)c2ccccc2c1=O,·,·,·,–,·,·
Cc1ccc(-c2nnn3c2nc(NC2CCC(C)CC2)c2ccccc23)cc1 (stereo unspecified),–,·,·,–,?,·
CCOC(=O)c1cccc(NS(=O)(=O)c2cc(-c3nn(C)c(=O)c4c3CCCC4)ccc2CC)c1,·,·,·,–,·,·
O=C1NCCOCCCN(C(=O)C2CC2)[C@H]2CCCC[C@@H]12,·,·,·,–,·,·
